From PubChem BioAssay
HP1b binding inh: HTS for Inhibitors of HP1-beta Chromodomain Interactions with Methylated Histone Tails; actives 0.56% (n = 390,000); AlphaScreen HP1-beta / biotin-H3K9me3 peptide binding; Potency, µM (doses to about 114 µM), without a hit: top-dose activity change, negative = inhibition, usual class: inhibitors; AID 540317, 2011; note: nearly all actives have a fitted effect of over 70% in size
Target sequence (P83916 whole entry, looked up): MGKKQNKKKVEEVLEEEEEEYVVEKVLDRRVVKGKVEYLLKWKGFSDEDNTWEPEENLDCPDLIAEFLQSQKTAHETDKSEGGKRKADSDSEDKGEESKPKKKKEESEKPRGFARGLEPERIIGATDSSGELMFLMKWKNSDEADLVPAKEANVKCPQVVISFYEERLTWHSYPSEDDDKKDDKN
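Compound inhibition of the preformed complex between 50 nM HP1-beta and 50 nM biotinylated H3K9me3 peptide was read by AlphaScreen. Buffer was PBS pH 7.4 with 0.01% Tween-20. Incubations ran 30 min at room temperature, with 10 ug/mL donor/acceptor beads.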
JMJD2A Tudor: qHTS Assay for Inhibitors of JMJD2A-Tudor Domain | AlphaScreen JMJD2A-Tudor / H3K4me3 peptide binding | Potency, µM (doses to about 114 µM), for inactives: at the top dose activity change, negative = inhibition, hits mostly inhibitors | actives 4.4% (n = 390,000) | AID 504339, 2011; note: % is set by controls: 0 for no effect and ±100 for the full control effect; nearly all actives have a fitted effect of over 50% in size
Sfp PPTase inh: qHTS Assay for Inhibitors of Bacillus subtilis Sfp phosphopantetheinyl transferase (PPTase); 4'-phosphopantetheinyl transferase ffp (Bacillus subtilis), Q9F4F7; Biochemical Sfp PPTase activity, qHTS; Potency, µM, for inactives: largest response in the series, negative = inhibition, hits mostly inhibitors; actives 3.5% (n = 310,000);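 note: the enzyme is Sfp with the accession as filed and its product quenches rhodamine fluorescence; 0% = enzyme reaction without inhibitor and -100% = no enzyme wells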
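Fluorescence-quenching assay with 15 nM Sfp, 5 uM rhodamine-CoA and 12.5 uM BHQ-2-labelled ybbR peptide in pH 7.6 Hepes/MgCl2 buffer. Enzyme was pre-incubated with compound for 15 min at room temperature. Rate was taken from the 30-min fluorescence change (525/598 nm).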
BAZ2B block: qHTS Assay for Inhibitors of BAZ2B; Bromodomain adjacent to zinc finger domain protein 2B (Homo sapiens), Q9UIF8; AlphaScreen BAZ2B-H3K14Ac peptide displacement; Potency, µM (doses to about 114 µM), inactives show at the top dose activity change, negative = inhibition, hits mostly inhibitors; actives 4.4% (n = 360,000); note: % is set by controls: 0 for no effect and ±100 for the full control effect; nearly all actives have a fitted effect of over 60% in size
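Multi-concentration screen (max 110 uM) measuring displacement of acetylated histone H3 peptide from BAZ2B by AlphaScreen, using 50 nM protein, 50 nM peptide and 10 ug/mL streptavidin donor plus Ni-chelate acceptor beads.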
TDP1 inh: qHTS Assay for Inhibitors of Tyrosyl-DNA Phosphodiesterase (TDP1); Tyrosyl-DNA phosphodiesterase 1 (Homo sapiens), Q9NUW8; recombinant TDP1, AlphaScreen DNA substrate cleavage; Potency, µM (titrated, usually from 130 µM), for the others: at the highest dose activity change, negative = inhibition, hits mostly inhibitors; actives 0.28% (n = 350,000); AID 485290, 2010; note: % is set by controls: 0 for no effect and ±100 for the full control effect; nearly all actives have a fitted effect of over 40% in size
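AlphaScreen read-out: signal falls as enzyme removes the 3' tyrosine-FITC from a 5'-biotinylated DNA oligo (15 nM, 5 min, RT). Enzyme was E. coli-made recombinant Tdp1 at 1 nM, exposed to compound for 15 min beforehand; beads 10 ug/ml, 10 min.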
G9a block: qHTS Assay for Inhibitors of Histone Lysine Methyltransferase G9a; Potency, µM (highest dose often 102 µM), without a hit: at the top dose activity, negative = inhibition, actives largely listed as inhibitors; actives 8.8% (n = 350,000); G9a H3K9 monomethylation, AlphaScreen, 2 h; Histone-lysine N-methyltransferase EHMT2 (Homo sapiens), Q96KQ7; note: % is set by controls: 0 for no effect and ±100 for the full control effect; nearly all actives have a fitted effect of over 75% in size
Target sequence (Q96KQ7 913-1193 limits assumed): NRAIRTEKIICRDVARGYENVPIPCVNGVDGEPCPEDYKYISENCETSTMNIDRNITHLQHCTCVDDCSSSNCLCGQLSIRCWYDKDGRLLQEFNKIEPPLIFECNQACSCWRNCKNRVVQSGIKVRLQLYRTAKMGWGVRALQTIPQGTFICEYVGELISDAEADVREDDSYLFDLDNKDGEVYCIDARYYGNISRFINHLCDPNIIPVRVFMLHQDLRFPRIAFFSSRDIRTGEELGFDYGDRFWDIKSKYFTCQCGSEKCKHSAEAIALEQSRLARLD
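Using a bead-based AlphaScreen, monomethylated H3K9 product from 2 h room-temperature reactions (G9a 20 nM, peptide 500 nM, SAM 20 uM) was detected with 0.5 ug/mL rabbit anti-H3K9me1 antibody.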
Starred values were filed as active, the others as inactive; ? = inconclusive; . = no result given; [ ] = another dose, or the depositor's remark. A selection: hits, their analogues and other compounds. The true share with any hit is near 12%. Calls come from the whole dose curve; as a rule, active = well fitted curve in the direction sought with a large enough effect; inconclusive = small, poorly fitted or top-dose-only effect, or another doubt; inactive = no such curve, though single readings can be large; an effect the other way counts as inactive or inconclusive. Potency is the fitted concentration of half-maximal effect.

SMILES	HP1b binding inh	JMJD2A Tudor	Sfp PPTase inh	BAZ2B block	TDP1 inh	G9a block
O=S(=O)(c1ccc(C(F)(F)F)cc1)N1CCN(S(=O)(=O)c2ccc3c(c2)OCCO3)CC1	.	-14%	.	.	.	.
O=[N+]([O-])/C(C(Cl)=C(Cl)Cl)=C(\Sc1ccccc1)N1CCCCC1	-10%	?	-15%	?	6%	40µM*
O=[N+]([O-])c1ccc(Nc2nc(N/N=C/c3cccc(F)c3)nc(N3CCCC3)n2)cc1	10%	-28%	8%	-37%	8%	-13%
Cc1ccc(Cn2cc(/C=N/Nc3ccc([N+](=O)[O-])cn3)c3ccccc32)cc1	4%	-22%	-8%	-21%	4%	50µM*
Cc1c(N=NC2=C(O)CCCC2=O)c(=O)n(-c2ccccc2)n1C	?	14µM*	14µM*	22µM*	2%	8.9µM*
CCOc1nc(OCC)c2[nH]c(C(=O)O)c(Br)c2n1	-7%	25µM*	.	.	.	.
COc1ccc(S(=O)(=O)N2CCN(C3CCCC(C)C3)CC2)cc1 (stereo not drawn)	45µM*	1.3µM*	-26%	18µM*	0%	7.1µM*
COc1ccccc1N(CC(=O)NC(C)(C)C)C(=O)c1ccc(Cl)nc1	17%	-12%	11%	7%	-1%	.
CCOC(=O)c1ccc(N2C(=O)c3n[nH]c(-c4ccco4)c3C2c2ccc(O)c(OC)c2)cc1 (stereo not drawn)	?	?	.	.	9%	22µM*
CC(C(=O)NC1C=CS(=O)(=O)C1)N1C(=O)/C(=C/c2ccc(Cl)cc2)SC1=S (stereo not drawn)	-26%	?	?	22µM*	5%	.
CCSc1nnc([C@H](Cc2ccccc2)NC(=O)OC(C)(C)C)o1	16%	-12%	16%	4%	1%	-1%[59 µM]
CCn1cc(C(=O)N2CCN(c3ccc(C)cc3)C(C)C2)c(=O)c2cc(S(=O)(=O)N3CCCC3)ccc21 (stereo not drawn)	10%	-29%	.	.	0%	?
CCCCn1c(N)c(N(CC)C(=O)CCNC(=O)NC23CC4CC(CC(C4)C2)C3)c(=O)[nH]c1=O	2%	-18%	-5%	1%	1%	-20%
O=C(CSc1nnc2scc(-c3ccc(Cl)cc3)n12)Nc1ccccc1F	35%	-12%	.	-1%	.	2%[59 µM]
COC(=O)[C@H](COC(C)(C)C)NC(=O)O[C@H]1C(=O)c2cc(OC)ccc2O[C@@H]1c1ccc(OC)c(Br)c1	.	.	19%	.	7%	.
CC(=O)OC1CC(O)C(C)(C)C2CC(OC(C)=O)[C@]3(C)C(CC[C@@]4(C)C(c5ccoc5)OC(=O)C5OC534)[C@]12C (stereo partly drawn)	.	.	-1%	.	14%[56.1 µM]	.
Cc1csc2nc(CCNS(=O)(=O)c3ccc4c(c3)OCCO4)cn12	14%	-7%	6%	0%	4%	50µM*
C/C(CC(=O)NC(C)(C)C)=N\NC(=O)c1ccccc1N	4%	40µM*	-7%	-20%	1%	?
O=C(N/N=C/c1ccc2c(c1)OCO2)c1sc2cc(Cl)ccc2c1Cl	103%	89µM*	-11%	?	1%	1%[59 µM]
Cc1ccc(C)c(N2CCN(C(=O)CSc3ccsc3[N+](=O)[O-])CC2)c1	-16%	?	3%	?	1%	32µM*
Cc1c(Nc2ncccc2C(=O)O)cccc1C(F)(F)F	26%	-1%	10%	11%	-6%[56.1 µM]	1%[59 µM]
S=c1[nH]nc(-c2ccc(Br)cc2)n1Cc1ccco1	-17%	56µM*	-14%	?	3%	0.4µM*
Cc1cs/c(=N\N=C\c2ccccc2)n1Cc1ccco1	?	35µM*	-20%	13µM*	7%	14µM*
CCOc1ccc(-n2c(=O)c3c(C)c(C)sc3n(CC(=O)N3CCC(C)CC3)c2=O)cc1	43%	1%	.	1%	3%	-3%[59 µM]
NC(=O)c1ccc(NC(=O)CSC2=Nc3ccccc3C3CC=NN23)cc1 (stereo not drawn)	30%	-8%	6%	6%	4%	13µM*
SMILES	HP1b binding inh	JMJD2A Tudor	Sfp PPTase inh	BAZ2B block	TDP1 inh	G9a block
CCCCNC(=O)c1cccc(C(=O)NCCCC)c1	22%	-1%	6%	6%	-2%	-30%[12.7 µM]
COc1cc(NCCCCCCN)c2ncccc2c1OC	?	56µM*	.	.	.	.
CCCOc1ccc(C(=O)NNC(=S)NC(=O)CC)cc1	21%	32µM*	-26%	14%[57.1 µM]	9%	8.9µM*
Cc1ccc2c(CN3CCC(C)CC3)cc(=O)oc2c1	29%	-5%	-5%	-3%	0%	45µM*
Cc1ccc(N2C(S)=C(C#N)C(=O)NC23CCCCC3)cc1	19%	-22%[57.1 µM]	20µM*	-9%	0%	28µM*
Cn1cc(C(C[N+](=O)[O-])c2ccccc2)c2ccccc21 (stereo not drawn)	39%	6%	-2%	-8%	.	-27%[2.33 µM]
CCN(CC(=O)NCc1cccs1)C(=O)COc1ccc(C(N)=O)cc1	41%	-6%	.	11%	0%	-12%[59 µM]
CSC1=C(C#N)C(c2ccccc2Cl)C2=C(CCCC2=O)N1 (stereo not drawn)	.	.	8%	0%	-2%	2%[59 µM]
NCCCC[C@@H](N)C(=O)O	.	.	6%	.	6%	28%[59 µM]
CCCCn1c(N)c(N(CC(C)C)C(=O)Cn2c(=O)cnc3ccccc32)c(=O)[nH]c1=O	47%	8%	.	-1%	-14%	45µM*
CC(=O)Nc1ccc(CN2CCN(c3cccc(C(F)(F)F)c3)CC2)cc1	-50%	2.5µM*	-28%	50µM*	.	?
CC(C)OP(=O)(c1ccc(N(C)C)cc1)C(O)c1c(Cl)cccc1Cl (stereo not drawn)	42%	-8%[57.1 µM]	2%	-3%	5%	2%[2.33 µM]
COC(=O)c1c(NC(=O)CCCOc2cccc(C)c2)sc2c1CCC2	15%	23%	.	-7%	5%[12.3 µM]	9%[59 µM]
COc1ccc(NC(=O)COC(=O)Cc2ccccc2[N+](=O)[O-])cc1OC	42%	-10%	-5%	-17%	9%	-4%
CCC(=O)N1CCN(c2ccc(Cl)cc2NC(=O)c2ccc([N+](=O)[O-])o2)CC1	7%	-12%	8%	-13%	3%	?
Cc1ccc(C(C)C)c(OCCNCc2ccccc2)c1	27%	28µM*	-19%	?	.	.
